± gives the standard deviation.

Holding throughout (settings): modulator concentration 10 µM
Assay [1] deals with RAW-Dual (murine macrophage reporter line). The assay can be described thus: NF-kB reporter (SEAP) activity fold change vs agonist alone; higher = enhanced NF-kB activity. In outline: (§1)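 Compound reached 10 μM final in each well by pin transfer, onto RAW-Dual murine macrophage reporter cells seeded at 50 000 per well in 384-well plates. After 1 hour at 37 °C, the cells were stimulated overnight with a PRR agonist. SEAP in the supernatant was read with QUANTI-Blue at 620 nm absorbance for NF-κB, and Lucia luciferase was read with QUANTI-Luc luminescence for IRF. Each signal was turned into fold change against the mean agonist-only control on the same plate, and two replicate plates were averaged with propagated errors.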

For assay [2] the test system is unchanged. Kind of assay: IRF reporter (Lucia luciferase) activity fold change vs agonist alone; higher = enhanced IRF activity. In outline:
as §1

Assay [3] shares this test system. Kind of assay: viability score (confluency relative to resting cells, overnight) (fraction); higher = more viable, active = viable (0.7 or more). In outline:
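RAW-Dual macrophages in 384-well plates were treated overnight with compound at 10 μM final. IncuCyte imaging recorded confluency, and IncuCyte software built two confluency masks across every imaged well. The viability score expresses confluency relative to resting cells and was judged against a cutoff, which a compound met only if both masks exceeded 70% of resting cells.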

Where [4] appears, read: agonist: CpG ODN 1826 0.5 ug/mL.

Regarding `COC(=O)C1=C(C#N)NC(C)=C(C(=O)OC(C)C)C1c1cccc([N+](=O)[O-])c1` (stereo not drawn), the NF-kB reporter in assay [1] (setting [4]) was 0.832 ± 0.041; in assay [1] (agonist: LPS 0.1 ug/mL), 1.01 ± 0.097; in assay [1] (agonist: MPLA […]), 0.929 ± 0.04. Besides, the results for the IRF reporter in assay [2] (agonist: 3'3'-cGAMP 10 ug/mL), in assay [2] (agonist: LPS 0.1 ug/mL) and in assay [2] (agonist: MPLA […]) were 0.978 ± 0.083, 1.1 ± 0.068 and 1.19 ± 0.12, respectively. Further, the viability score in assay [3] was 0.968 (active).
Consider `CCOc1ccccc1NC(=O)NCCc1csc(-n2nc(C)cc2C)n1`, for which the NF-kB reporter in assay [1] (setting [4]) turned out to be 0.996 ± 0.069; in assay [1] (agonist: LPS 0.1 ug/mL), 1.14 ± 0.096; in assay [1] (agonist: MPLA […]), 0.797 ± 0.12. Moreover, the IRF reporter in assay [2] (agonist: 3'3'-cGAMP 10 ug/mL) is 1.12 ± 0.085; in assay [2] (agonist: LPS 0.1 ug/mL), 0.983 ± 0.061; in assay [2] (agonist: MPLA […]), 0.938 ± 0.41. Also, the viability score in assay [3] was 1.01 (active).
In the case of `O=C(O)c1ccc(NCn2nnc3ccccc32)cc1`, the figures for the NF-kB reporter in assay [1] (setting [4]), in assay [1] (agonist: LPS 0.1 ug/mL) and in assay [1] (agonist: MPLA […]) were 1.05 ± 0.1, 0.928 ± 0.12 and 1.03 ± 0.097, respectively. In addition, the IRF reporter in assay [2] (agonist: 3'3'-cGAMP 10 ug/mL) was 1 ± 0.032; in assay [2] (agonist: LPS 0.1 ug/mL), 1.37 ± 0.27; in assay [2] (agonist: MPLA […]), 1.51 ± 0.23. Further, the viability score in assay [3] was 1 (active).
For `CNc1ncnc2c1ncn2[C@@H]1O[C@H](CO)[C@@H](O)[C@H]1O` [Prestw-338], the results for the NF-kB reporter in assay [1] (setting [4]), in assay [1] (agonist: LPS 0.1 ug/mL) and in assay [1] (agonist: MPLA […]) were 0.931 ± 0.073, 0.929 ± 0.09 and 1.16 ± 0.15, respectively. Besides, the figures for the IRF reporter in assay [2] (agonist: 3'3'-cGAMP 10 ug/mL), in assay [2] (agonist: LPS 0.1 ug/mL) and in assay [2] (agonist: MPLA […]) were 1.15 ± 0.043, 1.25 ± 0.17 and 1.33 ± 0.25, respectively. Also, the viability score in assay [3] is 1.05 (active).
Consider `CCOC(=O)C(CCCOc1c(C)cc(Cl)cc1C)C(=O)OCC`, for which the NF-kB reporter in assay [1] (setting [4]) came to 0.961 ± 0.078; in assay [1] (agonist: LPS 0.1 ug/mL), 0.909 ± 0.069; in assay [1] (agonist: MPLA […]) it was 1.08 ± 0.086. Moreover, the results for the IRF reporter in assay [2] (agonist: 3'3'-cGAMP 10 ug/mL), in assay [2] (agonist: LPS 0.1 ug/mL) and in assay [2] (agonist: MPLA […]) were 0.985 ± 0.04, 0.95 ± 0.045 and 1.22 ± 0.17, respectively. The viability score in assay [3] is 0.997 (active).
In the case of `CC1=C(CC(=O)O)c2cc(F)ccc2/C1=C\c1ccc(S(C)=O)cc1` (stereo not drawn), the figures for the NF-kB reporter in assay [1] (setting [4]), in assay [1] (agonist: LPS 0.1 ug/mL) and in assay [1] (agonist: MPLA […]) were 0.984 ± 0.14, 0.828 ± 0.061 and 1.13 ± 0.098, respectively. Also, the IRF reporter in assay [2] (agonist: 3'3'-cGAMP 10 ug/mL) was found to be 1.09 ± 0.051; in assay [2] (agonist: LPS 0.1 ug/mL), 1.23 ± 0.073; in assay [2] (agonist: MPLA […]) it was 1.41 ± 0.13. For the same molecule, the viability score in assay [3] is 1 (active).
With `CC(C)=CCC/C(C)=C/CC/C(C)=C/CSc1ccccc1C(=O)O`, the results for the NF-kB reporter in assay [1] (setting [4]), in assay [1] (agonist: LPS 0.1 ug/mL) and in assay [1] (agonist: MPLA […]) were 1.32 ± 0.071, 0.929 ± 0.074 and 2.18 ± 0.19, respectively. The IRF reporter in assay [2] (agonist: 3'3'-cGAMP 10 ug/mL) was found to be 0.18 ± 0.011; in assay [2] (agonist: LPS 0.1 ug/mL) it was 0.52 ± 0.084; in assay [2] (agonist: MPLA […]), 0.721 ± 0.16. Besides, in assay [3], the viability score was 0.902 (active).
In the case of `COc1c(C)c2c(c(O)c1CC=C(C)CCC(=O)O)C(=O)OC2`, the NF-kB reporter in assay [1] (setting [4]) was determined as 0.695 ± 0.23; in assay [1] (agonist: LPS 0.1 ug/mL), 0.118 ± 0.008; in assay [1] (agonist: MPLA […]) it was 0.367 ± 0.023. Moreover, the IRF reporter was found to be 0.287 ± 0.0097 in assay [2] (agonist: 3'3'-cGAMP 10 ug/mL), 1.16 ± 0.15 in assay [2] (agonist: LPS 0.1 ug/mL) and 1.55 ± 0.16 in assay [2] (agonist: MPLA […]). The viability score in assay [3] is 0.547 (inactive).
For the molecule `CCCCC(=O)N(Cc1ccc(-c2ccccc2-c2nn[nH]n2)cc1)[C@H](C(=O)O)C(C)C`, the NF-kB reporter in assay [1] (setting [4]) is 1.04 ± 0.16; in assay [1] (agonist: LPS 0.1 ug/mL), 1.03 ± 0.15; in assay [1] (agonist: MPLA […]) it was 0.903 ± 0.05. Further, the IRF reporter in assay [2] (agonist: 3'3'-cGAMP 10 ug/mL) was determined as 0.589 ± 0.054; in assay [2] (agonist: LPS 0.1 ug/mL) it was 0.855 ± 0.14; in assay [2] (agonist: MPLA […]), 0.704 ± 0.12. Besides, the viability score in assay [3] was 0.996 (active).
As to `O=C1CCC(N2C(=O)c3ccccc3C2=O)C(=O)N1` (stereo not drawn), the NF-kB reporter in assay [1] (setting [4]) was 1.13 ± 0.088; in assay [1] (agonist: LPS 0.1 ug/mL), 1.03 ± 0.16; in assay [1] (agonist: MPLA […]), 1.04 ± 0.12. For the same molecule, the IRF reporter in assay [2] (agonist: 3'3'-cGAMP 10 ug/mL) turned out to be 1.11 ± 0.25; in assay [2] (agonist: LPS 0.1 ug/mL), 0.897 ± 0.054; in assay [2] (agonist: MPLA […]), 0.863 ± 0.067. For the same molecule, in assay [3], the viability score was 0.999 (active).
As for `c1ccc(CCn2c3ccccc3c3nnc(SCCN4CCOCC4)nc32)cc1`, the NF-kB reporter was found to be 0.859 ± 0.067 in assay [1] (setting [4]), 0.912 ± 0.11 in assay [1] (agonist: LPS 0.1 ug/mL) and 1.01 ± 0.091 in assay [1] (agonist: MPLA […]). Also, the values for the IRF reporter in assay [2] (agonist: 3'3'-cGAMP 10 ug/mL), in assay [2] (agonist: LPS 0.1 ug/mL) and in assay [2] (agonist: MPLA […]) were 0.697 ± 0.042, 1.2 ± 0.13 and 1.33 ± 0.18, respectively. Besides, the viability score in assay [3] is 1.01 (active).
For the molecule `COc1ccc(CC(=O)Nc2nc(CSCc3ccc(F)cc3)cs2)cc1`, the NF-kB reporter was 0.968 ± 0.057 in assay [1] (setting [4]), 1.06 ± 0.081 in assay [1] (agonist: LPS 0.1 ug/mL) and 1.08 ± 0.069 in assay [1] (agonist: MPLA […]). Besides, the IRF reporter in assay [2] (agonist: 3'3'-cGAMP 10 ug/mL) came to 0.832 ± 0.036; in assay [2] (agonist: LPS 0.1 ug/mL), 0.981 ± 0.045; in assay [2] (agonist: MPLA […]), 0.968 ± 0.1. For the same molecule, the viability score in assay [3] was 0.941 (active).
`Cc1cnc(C(=O)O)c[n+]1[O-]`: the NF-kB reporter turned out to be 1.09 ± 0.085 in assay [1] (setting [4]), 0.988 ± 0.074 in assay [1] (agonist: LPS 0.1 ug/mL) and 1.03 ± 0.026 in assay [1] (agonist: MPLA […]). For the same molecule, the IRF reporter was 0.962 ± 0.069 in assay [2] (agonist: 3'3'-cGAMP 10 ug/mL), 0.966 ± 0.048 in assay [2] (agonist: LPS 0.1 ug/mL) and 0.926 ± 0.11 in assay [2] (agonist: MPLA […]). For the same molecule, the viability score in assay [3] is 1 (active).
Regarding `CC(NC(=O)C1CCN(S(=O)(=O)N2CCCC2)CC1)c1ccc(F)cc1` (stereo not drawn), the NF-kB reporter in assay [1] (setting [4]) was found to be 1.08 ± 0.054; in assay [1] (agonist: LPS 0.1 ug/mL), 1.05 ± 0.082; in assay [1] (agonist: MPLA […]), 0.928 ± 0.041. Besides, the IRF reporter was found to be 0.953 ± 0.051 in assay [2] (agonist: 3'3'-cGAMP 10 ug/mL), 1.25 ± 0.085 in assay [2] (agonist: LPS 0.1 ug/mL) and 1.09 ± 0.15 in assay [2] (agonist: MPLA […]). Moreover, the viability score in assay [3] was 0.992 (active).
